The list is not random: actives were taken first. Their share in the collection is about 1.1%.
NCOA1 inh – human NCOA1 inhibition; Q15788; HEK293 GAL4-SRC1 luciferase reporter, luminescence; inhibition, % at 3.6 µM; actives 0.12% (n = 360,000);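 active = inhibition above the campaign mean plus 3 SD, with each screening campaign given its own cutoff, cut at about 60% in these data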;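 note: 0% = DMSO treated cells and 100% = gossypol at 36 µM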
COUP-TFII inh – inhibitors of human COUP-TFII (NR2F2). HEK293T NGFI-A luciferase reporter, luminescence. actives 0.7% (n = 370,000). inhibition, % at 8.6 µM. AID 686940;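 active = inhibition above a per-plate cutoff, mean inhibition of test wells between control levels plus 3 SD, cut at about 38% in these data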;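 note: cells cotransfected with COUP-TFII expression vector driving the NGFI-A reporter; 0% = median of COUP-TF2 test wells and 100% = reporter-only cells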
SRC2 inh – inhibits human steroid receptor coactivator 2; HEK293 GAL4-SRC2 luciferase reporter, luminescence; inhibition, % at 9 µM; actives 0.17% (n = 370,000); AID 651957;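 active = inhibition above the mean inhibition of all tested compounds plus 3 SD, set per campaign, cut at about 52% in these data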;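 note: 0% = DMSO treated cells and 100% = cells given Gossypol at 36 µM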
Target sequence (Q15596 whole entry, looked up, the tested form may be a part): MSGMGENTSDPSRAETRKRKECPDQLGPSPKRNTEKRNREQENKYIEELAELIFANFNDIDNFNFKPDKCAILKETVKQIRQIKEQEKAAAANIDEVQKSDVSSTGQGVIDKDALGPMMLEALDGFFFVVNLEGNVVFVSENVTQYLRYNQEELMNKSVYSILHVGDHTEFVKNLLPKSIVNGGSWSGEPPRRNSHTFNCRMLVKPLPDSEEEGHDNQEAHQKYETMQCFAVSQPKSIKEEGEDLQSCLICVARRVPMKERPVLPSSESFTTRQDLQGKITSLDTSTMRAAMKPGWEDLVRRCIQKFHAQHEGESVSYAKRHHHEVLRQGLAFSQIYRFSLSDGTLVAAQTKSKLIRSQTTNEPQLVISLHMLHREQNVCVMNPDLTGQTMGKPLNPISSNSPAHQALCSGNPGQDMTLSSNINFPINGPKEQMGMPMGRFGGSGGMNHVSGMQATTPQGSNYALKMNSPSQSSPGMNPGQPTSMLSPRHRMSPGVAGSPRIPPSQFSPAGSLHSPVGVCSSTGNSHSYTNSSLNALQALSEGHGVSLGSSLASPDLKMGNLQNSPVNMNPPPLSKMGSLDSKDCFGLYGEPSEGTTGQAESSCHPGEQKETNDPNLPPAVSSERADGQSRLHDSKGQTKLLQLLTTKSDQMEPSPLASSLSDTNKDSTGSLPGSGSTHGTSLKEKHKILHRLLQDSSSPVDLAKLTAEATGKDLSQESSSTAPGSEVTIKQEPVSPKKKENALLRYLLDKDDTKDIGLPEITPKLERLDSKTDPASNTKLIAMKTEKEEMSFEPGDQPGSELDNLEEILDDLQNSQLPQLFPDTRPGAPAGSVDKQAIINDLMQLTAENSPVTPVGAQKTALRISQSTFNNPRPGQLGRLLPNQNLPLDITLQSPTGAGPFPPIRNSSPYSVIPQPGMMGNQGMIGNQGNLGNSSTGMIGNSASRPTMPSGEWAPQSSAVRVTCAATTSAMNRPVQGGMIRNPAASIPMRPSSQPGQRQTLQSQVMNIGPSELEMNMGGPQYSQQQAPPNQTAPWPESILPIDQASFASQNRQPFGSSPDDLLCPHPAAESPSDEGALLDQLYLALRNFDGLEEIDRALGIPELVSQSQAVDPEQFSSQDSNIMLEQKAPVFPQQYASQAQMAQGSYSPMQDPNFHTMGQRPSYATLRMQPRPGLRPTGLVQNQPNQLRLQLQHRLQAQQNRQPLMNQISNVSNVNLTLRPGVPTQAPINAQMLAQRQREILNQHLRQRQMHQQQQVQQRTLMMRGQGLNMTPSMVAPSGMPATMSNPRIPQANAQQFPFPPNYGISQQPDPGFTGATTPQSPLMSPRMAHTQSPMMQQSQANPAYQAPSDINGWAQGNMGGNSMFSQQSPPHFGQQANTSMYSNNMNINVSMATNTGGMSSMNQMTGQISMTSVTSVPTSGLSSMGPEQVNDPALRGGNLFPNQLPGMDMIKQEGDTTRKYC
SRC3 inh – inhibitors of human steroid receptor coactivator 3 (SRC3); Q9Y6Q9; HEK293 GAL4-SRC3 luciferase reporter, luminescence; inhibition, % at 3.6 µM; actives 0.17% (n = 360,000); AID 588352;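 active = inhibition above a per-campaign cutoff, the mean of all compounds plus 3 SD, cut at about 60% in these data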;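 note: 0% = DMSO-treated cells and 100% = gossypol-treated cells at 36 µM; higher means less SRC3-driven luciferase light from the GAL4 reporter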
GalR3 antagonist – blocks the human galanin receptor 3; O60755; HEK293 GalR3-CNG cAMP membrane potential fluorescence; galR3 body fused to GalR1 C-terminus; inhibition, % at 3 µM; actives 0.44% (n = 360,000); AID 651719;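 active = inhibition above the screen-wide average plus 3 SD, cut at about 13% in these data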;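 note: forskolin and galanin both at EC90 stimulate the cells; cAMP rise reported by CNG channel membrane potential dye signal; 0% = forskolin plus galanin with DMSO and 100% = forskolin alone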
NR5A2 inv ag – inverse agonists of human LRH-1 (NR5A2) | actives 0.13% (n = 360,000) | O00482 | inhibition, % at 3.6 µM | HEK293T StAR-luciferase reporter, LRH-1 transfected, 24 h;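 active = inhibition above the mean inhibition of all tested compounds plus 3 SD, cut at about 73% in these data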;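 note: 0% = DMSO wells and 100% = reporter-only cells lacking LRH-1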
VP16 Luc counter – VP16 inhibition counter-screen for COUP-TFII; AID 687007; inhibition, % at 8.5 µM; actives 25% (n = 2,500); shares compounds with COUP-TFII inh; HEK293 Gal4-VP16 luciferase reporter, luminescence; in the data active = inhibition above about 13%
NR2F2 inh conf – COUP-TFII (NR2F2) inhibition, confirmation assay. inhibition, % at 8.5 µM. HEK293 NGFI-A luciferase reporter, luminescence. AID 687008. actives 45% (n = 2,500). shares compounds with COUP-TFII inh;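 active = mean inhibition over three repeats above a set limit taken from the earlier primary screen, cut at about 38% in these data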;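 note: 100% = cells given the luciferase reporter alone without the COUP-TF2 vector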
* marks the source's active call; other numbers are inactive results; . = not tested or not shown.

SMILES	NCOA1 inh	COUP-TFII inh	SRC2 inh	SRC3 inh	GalR3 antagonist	NR5A2 inv ag	VP16 Luc counter	NR2F2 inh conf
Clc1ccc(CN2CCN(N=Cc3ccncc3)CC2)cc1	.	50*	33	.	.	.	13	35
COCCCN1C(=O)[C@H](CC(=O)N2CCN(C(=O)C3CC3)CC2)[C@]2(C(=O)OC)CCCCC=C12	.	-19	2	.	.	.	.	.
COc1ccc(N2CCN(CCCNC(=O)CCc3ccc(F)cc3)CC2)cc1	.	-22	-10	.	.	.	.	.
Cn1nc(C(C)(C)C)cc1C(=O)N1CCCCC1c1cc(C(=O)Nc2ccccc2Cl)no1 (stereo unspecified)	7	48*	43	10	-5	13	0	17
Cc1cc(N2CCN(S(=O)(=O)c3ccc(Cl)cc3)CC2)c2ccccc2n1	-4	41*	17	11	-8	-2	-1	14
COc1ccc(Cc2noc(CN3CCN(c4ccc(Cl)cn4)CC3)n2)cc1OC	27	41*	19	39	-6	11	-7	13
COc1ccc2[nH]c3c(NCCCOC(C)C)ncnc3c2c1	-81	-26	-49	-69	-3	-116	.	.
CC(=O)Nc1ccc(-c2csc(Nc3cc(C)ccn3)n2)cc1	-18	53*	-22	-21	-5	-40	-79	-28
c1ccc(-c2nc(-c3ccncc3)no2)cc1	-75	-42	-66	-56	-4	-90	.	.
CC1CCN(c2ccc(-c3cccs3)nn2)CC1	18	45*	62*	41	-12	32	20*	42*
COC(=O)c1ccc(-c2nc3cc(N)ccc3o2)cc1	-40	41*	42	-13	-2	29	22*	-11
CCOc1ccc(CCNC(=O)c2cc3sccc3n2CC)cc1OCC	13	50*	23	10	-2	29	0	29
O=C(CCN1C(=O)/C(=C/c2ccccc2Cl)SC1=S)Nc1ccccn1	-6	6	-1	0	1	4	.	.
Cc1nc2nc(-c3ccc(F)cc3)cn2nc1C	-112	-40	-5	-101	-8	-184	.	.
CC1(C)OC2C(O1)[C@@H](CO)O[C@H]2n1cnc2c(N)ncnc21 (stereo partly specified)	-6	9	-10	16	0	0	.	.
Cc1ccc(C(=O)N2CCN(c3ccccc3)CC2)cc1S(=O)(=O)N1CCCC1	-3	18	13	-1	-3	10	.	.
Cc1sc2cc3c(c(C(=O)c4ccccc4)[n+]2c1C)-c1cccc2cccc-3c12	.	60*	-19	.	-1	.	22*	55*
CC1=C(C(=O)OCc2ccc3c(c2)OCO3)C(c2ccc(F)cc2)NC(=O)N1 (stereo unspecified)	74*	38*	44	61	5	60	23*	28
COc1ccc(OC)c(S(=O)(=O)NCC2CCN(C(=O)C(=O)c3cc4ccccc4o3)CC2)c1	.	8	-4	.	-6	.	.	.
CC(C)(C)c1ccc(NC(=O)COc2ccc(-n3ccnc3)cc2)cc1	4	51*	34	8	-6	24	2	47*
O=C(CCCN1C(=O)/C(=C/c2ccccc2Cl)SC1=S)Nc1ccccn1	20	40*	69*	15	-9	30	6	25
Cc1ccc(C(=O)N2CCN(c3ccc(F)cc3)CC2)cc1S(=O)(=O)N1CCCCC1	-10	49*	8	30	-3	11	-4	26
Cc1ccc(NC(=O)[C@@H]2CC(=O)O[C@@H]2c2ccccc2)cc1C	.	-26	-22	.	.	.	.	.
COc1ccc(S(=O)(=O)/N=C2\C=C(Nc3ccc(O)cc3)C(=O)c3ccccc32)cc1	89*	71*	74*	88*	-9	93*	83*	92*
